PubChem BioAssay AID651558 (National Center for Advancing Translational Sciences (NCATS), 2012)
Hit rate of the full screen: of about 1,200 compounds, about 480 (40%) were called active. Inconclusive results (about 29%) are left out. Calls come from the whole dose curve; as a rule, active = well fitted inhibition curve with a large enough effect; inconclusive = small, poorly fitted or top-dose-only effect; inactive = no such curve, though single readings can be large or run the other way. The list shows a part of the results.

Assay: qHTS Assay to Find Inhibitors of Chronic Active B-Cell Receptor Signaling: Hit Validation in Primary Screen; note: nearly all actives have a fitted effect of over 75% in size
Details: ABC-DLBCL IkB-luc/CBR ratio luminescence, 4 h; series mostly up to 46.1 µM
How it was run: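 TMD8 ABC-DLBCL cells carrying doxycycline-inducible IkBa-green luciferase fusion and free red luciferase, 0.5% FBS, dosed 46 uM–3 nM with doxycycline for 4 h at 37C. Green/red luminescence ratio normalized to basal and 10 uM MG-132.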
Potency is the fitted concentration of half-maximal effect.

Compound	Potency
Nc1ncnc2c1ncn2C1OC(C(=O)NC2CC2)C(O)C1O (stereo not drawn)	0.058 µM (active)
COc1cc(C(=O)N2CCN(c3cc(Cl)ccc3Cl)CC2)cc(OC)c1OC	1.16 µM (active)
Cc1ccc(-c2ccccc2NC(=O)CS(=O)CC(=O)Nc2ccc(C)c(Cl)c2)o1 (stereo not drawn)	inactive
COc1ccc(/C=C/C(=O)c2cc(F)ccc2OC(=O)c2ccccc2OC)cc1OC	1.3 µM (active)
COc1ccc(C(=O)N[C@H](C(=O)Nc2nc3ccccc3[nH]2)C(C)C)cc1	5.8 µM (active)
Cc1ccc(C(=O)c2cc([N+](=O)[O-])ccc2N2CCCCC2)cc1C	6.51 µM (active)
Cc1nnc2ccc(-c3ccc(NS(=O)(=O)c4ccccc4[N+](=O)[O-])cc3)nn12	20.6 µM (active)
COc1cc(OC)cc(C(=O)N2CC(=O)Nc3ccccc32)c1	14.6 µM (active)
CCCNc1nc(-c2ccccc2)c(C(=O)OCC)cc1C#N	18.4 µM (active)
O=C(N/N=C/c1ccc(Cl)cc1)c1n[nH]c2c1CCCC2	2.06 µM (active)
CC(C)c1ccc(/C=N/NC(=O)c2ccccc2Cl)cc1	20.6 µM (active)
O=S1(=O)C=C(Sc2nc3cc(Cl)ccc3o2)c2ccccc21	16.4 µM (active)
CCCOc1ccccc1C1CC(=O)Nc2cc3c(cc21)OCO3 (stereo not drawn)	6.51 µM (active)
O=C(Cc1n[nH]c(=O)c2ccccc12)OCC(=O)c1ccc2c(c1)OCCO2	20.6 µM (active)
COc1ccc(CC2(CO)CCN(Cc3cccc4nccnc34)CC2)cc1	inactive
Nc1nc(Cl)nc2c1ncn2[C@@H]1O[C@H](CO)[C@@H](O)[C@H]1O	0.92 µM (active)
COc1cc2cnc(-c3ccccc3)cc2cc1OC	20.6 µM (active)
COc1ccc(CCCC(=O)N/N=C/c2cccc(OC)c2O)cc1C	inactive
Cc1cccc(OCCN2C(=O)C(=O)c3cc(C)ccc32)c1	23.1 µM (active)
CCNC(=S)NNc1ccccc1	inactive
CC1=NN(C(N)=S)C(=O)C1N=Nc1ccc(C)c(Br)c1 (stereo not drawn)	inactive
S=C(Nc1ccccc1)c1nc2ccccc2s1	inactive
OC[C@H]1O[C@@H](n2cnc3c(NC4CCCC4)nc(Cl)nc32)[C@H](O)[C@@H]1O	1.3 µM (active)
COc1ccc(N2CC(C(=O)N3CCC(c4nc5ccccc5[nH]4)CC3)CC2=O)cc1 (stereo not drawn)	inactive
CCN(CC)c1ccc(Nc2cc3n(c(=O)n2)CCc2cc(OC)c(OC)cc2-3)cc1	inactive
COc1ccc(C2=Nn3c(nnc3-c3ccc(OC)cc3)SC2)cc1	14.6 µM (active)

Compound	Potency
CCOc1ccc(Nc2cc(C)nc(-n3nc(C)cc3C)n2)cc1	3.26 µM (active)
CCOC(=O)c1[nH]c(C)c(C(=O)Nc2cc(Cl)ccc2C)c1C	7.31 µM (active)
CC(=O)c1ccsc1-c1c(C)cc2oc(=O)cc(-c3ccccc3)c2c1C	inactive
COc1cc2c(cc1OC)-c1cc(NC3CCCCC3)nc(=O)n1CC2	23.1 µM (active)
COc1ccc(NC(=O)C(=O)c2cn(CC(=O)N3CCCC3)c3ccccc23)cc1	9.2 µM (active)
S=C(NCCN1CCOCC1)N/N=C/c1cccs1	inactive
Cc1ccc(/C=[N+](\[O-])c2ccc(N(C)C)cc2)c2nsnc12	inactive
O=C(CSc1ncn[nH]1)Nc1nnc(-c2ccccc2)s1	0.231 µM (active)
Cc1ccc(C2OCC3(CO)COC(c4ccc(C)cc4)N23)cc1 (stereo not drawn)	inactive
COc1ccc(-c2cc(C(=O)N/N=C(\C)c3cccnc3)c3ccccc3n2)cc1	inactive
Cc1c(C(=O)N/N=C/c2ccc(Cl)cc2)[nH]c2ccc(Cl)cc12	0.731 µM (active)
Cc1[nH]n(C(N)=S)c(=O)c1N=Nc1ccc2ccccc2c1	inactive
Oc1ccccc1-n1c(-c2ccccc2)ccc1-c1ccccc1	inactive
C=CCOc1c(OC)cc(/C=N/Nc2cccc(C(=O)O)c2)c(Br)c1Br	2.91 µM (active)
CC/C(=N/Nc1ccc(Cl)cc1)c1cnnc(SC)n1	inactive
CCN(CC)S(=O)(=O)c1ccc(C(=O)NCCSc2c[nH]c3ccccc23)cc1	inactive
Cc1ccc2c(c1)C(=O)C(=O)N2CCOc1ccccc1	20.6 µM (active)
COc1ccc(OC)c(S(=O)(=O)Nc2ccc(-c3ccc4nnc(C)n4n3)cc2)c1	inactive
S=C(Nc1ccccc1)Nc1nccs1	inactive
CC(=NNC(=O)c1cc(C)nc2ccccc12)c1ccc(N2CCOCC2)cc1	inactive
O=C(/C=C/c1cccc(Cl)c1)c1nc2ccccc2[nH]1	20.6 µM (active)
Cc1ccc(CNC(=O)Cc2ccc(-n3c(=O)[nH]c4ccsc4c3=O)cc2)cc1	4.11 µM (active)
OC[C@H]1O[C@@H](n2cnc3c(Nc4ccccc4)ncnc32)[C@H](O)[C@@H]1O	7.31 µM (active)
CCOc1ccccc1N1CSC2=C(C#N)C(c3c(OC)ccc4ccccc34)CC(=O)N2C1 (stereo not drawn)	inactive
O=C(COC(=O)Cc1ccc(-c2ccccc2)cc1)NCc1ccccc1	inactive
Cc1cccc(C(=O)Oc2ccc(/C=N/O)cc2)c1	inactive

Compound	Potency
O=C(Nc1nnc(SCc2ccc(F)cc2)s1)c1ccccn1	inactive
O=C(Nc1ncc(Cc2ccc(SC(F)F)cc2)s1)c1ccccc1	18.4 µM (active)
COc1ccc(NC(=O)/C(C#N)=C\c2cc(C)n(-c3ccc4c(c3)OCO4)c2C)cc1	2.31 µM (active)
COc1ccc(/C=C/C(=O)Nc2ccc(-n3nncc3-c3ccc(OC)c(OC)c3)cc2)cc1OC	2.31 µM (active)
Cc1csc(NC(=S)Nc2cccc(Cl)c2)n1	inactive
Cc1csc(NC(=S)NC(=O)c2ccccc2)n1	inactive
NC(=S)N/N=C/c1ncc(C(F)(F)F)cc1Cl	inactive
N#CC1=C(N)Oc2cc(N)ccc2C1c1cccc(Br)c1 (stereo not drawn)	4.11 µM (active)
CCCCC(=O)NC(=S)Nc1nnn(CCC)n1	inactive
O=C(CCl)Nc1cccc(S(=O)(=O)NC2=NCCCCC2)c1	8.2 µM (active)
COc1ccc(NC(=O)CSc2nc(N)c(C(=O)Nc3ccc(N(C)C)cc3)s2)cc1	inactive
COCCCNC(=O)C(=O)Nc1ccc2c(c1)N(S(=O)(=O)c1cccs1)CCC2	16.4 µM (active)
N#CC1=C2SCC(O)(c3ccccc3)N2C(=O)CC1c1ccccc1 (stereo not drawn)	18.4 µM (active)
CC1=Nc2cc(C(=O)NC3CCCC3)ccc2Sc2ccc(Cl)cc21	2.59 µM (active)
C=CCNC(=S)NN=C1CCCCCCC1	inactive
CCOC(=O)c1cnc(Nc2nc3ccccc3o2)nc1CSC(=S)N(CC)CC	inactive
CCN(CC)C(=S)NC(=O)c1ccc(F)cc1	inactive
CCOC(=O)C1(C)C(C(=O)OC)=C(c2ccc(OC)cc2)c2ccccc2N1C(=O)OC (stereo not drawn)	inactive
Cc1cc(C)n(-c2nc3ccccc3c(=O)n2OCC#N)n1	23.1 µM (active)
Cn1c(=S)[nH]c2c(c1=O)C(C)(C)Cc1ccccc1-2	inactive
COc1ccc(CC(=O)OCC(=O)c2c[nH]c3ccccc23)cc1	inactive
OC(C#Cc1ccccn1)c1cccs1 (stereo not drawn)	inactive
COc1ccc(/C=C(\C#N)c2c[nH]c3ccccc23)cc1	14.6 µM (active)
Cc1ccc(NS(=O)(=O)c2ccc(-c3cnc(C4CC4)o3)cc2)c(C)c1	3.26 µM (active)
Cc1cccc(C)c1-n1c(C)cc(/C=N/NC(N)=S)c1C	inactive
COc1ccc(/C=C/C(=O)c2cc(F)ccc2OC(=O)c2ccc(OC)c(OC)c2)cc1OC	23.1 µM (active)

Compound	Potency
COc1cc(/C=C\C(=O)OCn2nnc3ccccc3c2=O)cc(OC)c1OC	inactive
CCOCCOC(=O)c1[nH]c2c(c1C)C(=O)CC(c1cccs1)C2 (stereo not drawn)	2.59 µM (active)
Cc1nc2c(C(F)(F)F)cccc2c2c1CCS2	16.4 µM (active)
CCn1c(=O)c([N+](=O)[O-])c(Cl)c2ccccc21	6.51 µM (active)
COc1cc(C(=O)NC2CCN(Cc3nnnn3Cc3ccc(F)cc3)CC2)cc(OC)c1OC	inactive
COc1cc(C(=O)N/N=C/c2cc([N+](=O)[O-])cs2)cc(OC)c1OC	20.6 µM (active)
Cc1ccc(COC(=O)c2cc([N+](=O)[O-])ccc2N2CCOCC2)cc1	5.8 µM (active)
Cc1ccc(/C=N/NC(=O)c2cc(-c3cccnc3)nc3ccccc23)cc1	2.31 µM (active)
COc1ccc(C(=O)/C=C/c2ccc(O)cc2)c2c1CC(O)C(C)(C)O2 (stereo not drawn)	20.6 µM (active)
Cc1nc2c(-c3ccccc3)c[nH]n2c(=O)c1Cc1ccccc1	inactive
CCOC(=O)C(C)N1C(=O)S/C(=C/c2ccc3c(c2)n(C)c(=O)n3C)C1=O (stereo not drawn)	18.4 µM (active)
CCN(CC)c1ccc(-c2nn3c(-c4n[nH]c5c4CCC5)nnc3s2)cc1	0.651 µM (active)
COc1ccc(C2CC(c3c(O)cc(C)oc3=O)=NCCS2)c(OC)c1 (stereo not drawn)	1.16 µM (active)
Cc1[nH]n(C(N)=S)c(=O)c1N=Nc1ccc([N+](=O)[O-])cc1Cl	inactive
NC(=S)NN=C1c2ccccc2-c2ccccc21	inactive
COc1ccc(C2=Nn3c(nnc3-c3ccccc3OC)SC2)cc1OC	1.3 µM (active)
C#CCOc1ccc(C2C3=C(COC3=O)Nc3cc4c(cc32)OCO4)cc1OC (stereo not drawn)	0.146 µM (active)
O=Cc1ccc(O)c2ncccc12	inactive
CC(/C=N/NC(=O)c1cc(-c2ccccc2)nc2ccccc12)=C\c1ccco1	5.8 µM (active)
O=S1(=O)N=C(Nc2nc3c(s2)CCCC3)c2ccccc21	7.31 µM (active)
COc1cc(/C=C/c2ccc3cccc(O)c3n2)c(Br)cc1O	18.4 µM (active)
COc1cc(NC(=S)NC(=O)c2ccccc2F)ccc1NC(=O)c1ccco1	inactive
COCCNC(=S)N/N=C(\C)c1ccc(Cl)c(Cl)c1Cl	inactive
S=c1nc2ccccc2c2nc(-c3ccccc3)[nH]n12	23.1 µM (active)
O=[N+]([O-])c1ccc(O)c2ncccc12	inactive
